High-throughput results from PubChem BioAssay.
This is one part of a sample in which hits are shown more often than they occur.
Dicer inh: human Dicer pre-microRNA cleavage inhibition | Q9UPY3 | cat-ELCCA pre-miR-21 Dicer processing, chemiluminescence; hits give high values | z-score at 25 µM | 6% of 47,000 active | AID 1347074; in the data active = z-score above about 3, passing the limit was not always enough;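 note: plate controls were vehicle for no effect and no enzyme for full effect; higher signal means more uncleaved substrate so more Dicer inhibition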
Numbers without * were called inactive.

Results for N[C@@H](CCCCNC(=O)OCc1ccccc1Cl)C(=O)O ?
Dicer inh: -1.1

What do the screens show for `CC(C)c1ccc(OCc2nc(-c3ccccn3)no2)cc1`?
Dicer inh: 0.26

How did CCCOC(=O)C1=C(C)NC2=C(C(=O)CC(c3ccc(Cl)cc3)C2)C1c1ccc(O)cc1 (configuration not stated) do in these assays?
Dicer inh: 4.7*

How did CCOC(=O)Oc1ccc2c(c1)C(C)=CC(C)(C)N2 do in these assays?
Dicer inh: 0.43

Results for COc1ccc(C(=O)Cn2c3ccccc3n3ncnc23)cc1 ?
Dicer inh: 1.9

What do the screens show for `CN(C)c1ccc(C(O)C(=O)c2cccs2)cc1` (configuration not stated)?
Dicer inh: 0.15

Results for CCCS(=O)(=O)c1cnc(C)nc1N ?
Dicer inh: -0.66

What do the screens show for `CNc1nc2c(N)ncnc2n1[C@H]1O[C@@H](CO)[C@H](O)[C@@H]1O`?
Dicer inh: -0.07

Results for COc1ccc(OC)c(C2C3=C(CC(C)(C)CC3=O)Nc3ccc4ccccc4c32)c1 (configuration not stated) ?
Dicer inh: -0.24

How did Oc1cccnc1NC(c1ccc(Cl)cc1)c1ccc2cccnc2c1O (configuration not stated) do in these assays?
Dicer inh: 3.6*

What do the screens show for `COc1ccc(CN2CCN(Cc3cc(OC)ccc3O)CC2)cc1`?
Dicer inh: 2.6

Results for N#CC(C#N)=NNc1ccccc1Oc1ccc(Cl)cc1Cl ?
Dicer inh: 3.9*

What do the screens show for `CCOC(=O)/C(C#N)=C/c1csc([N+](=O)[O-])c1`?
Dicer inh: 3.1*

Results for CCOc1ccc(S(=O)(=O)N(C(=O)C(C)C)c2ccc3oc(=O)sc3c2)cc1 ?
Dicer inh: 3.1*

Results for O=C(CC1(O)C(=O)N(CCc2ccccc2)c2ccc(Br)cc21)c1ccccn1 (configuration not stated) ?
Dicer inh: 1.1

How did CCNC(=S)Nc1ccc(Cl)cc1Cl do in these assays?
Dicer inh: -0.94

Results for Nc1cc(Cc2cc(N)cc(C(F)(F)F)c2)cc(C(F)(F)F)c1 ?
Dicer inh: 0.5

What do the screens show for `Cc1ccc(Cc2c(C)[nH]c3[nH]n(-c4ccccc4)c(=O)c3c2=O)cc1`?
Dicer inh: -0.56

What do the screens show for `Cc1cccc(NC2=NC(c3ccccc3)n3c(nc(C)cc3=O)N2)c1` (configuration not stated)?
Dicer inh: -1

Results for CCOC(=O)C1=C(N)Oc2cc(O)ccc2C1c1ccccc1 (configuration not stated) ?
Dicer inh: 0.12

What do the screens show for `Oc1ccccc1CNc1nc2ccccc2n1CCN1CCOCC1`?
Dicer inh: 4.1*

Results for CC(=O)Cn1c(=O)n(-c2ccc(Cl)c(Cl)c2)c(=O)c2cc(-c3ccccc3)sc21 ?
Dicer inh: -5.5

How did CC(C)c1ccc(NC(=O)CSc2n[nH]c(=O)n2C(C)c2ccccc2)cc1 (configuration not stated) do in these assays?
Dicer inh: 0.97

Results for COC(=O)C1=C(C)NC2=C(C(=O)c3ccccc32)C1c1ccc(O)c(Cl)c1 (configuration not stated) ?
Dicer inh: -0.07

What do the screens show for `C=CCOC(=O)C1=C(C)NC2=C(C(=O)CC(C)(C)C2)C1c1cc(OC)c(OC)cc1Br` (configuration not stated)?
Dicer inh: -0.25

Results for O=C(NNC(=O)Nc1ccc(OC(F)(F)F)cc1)Nc1ccc(OC(F)(F)F)cc1 ?
Dicer inh: 0.17

What do the screens show for `O=C(Nc1cccc(S(=O)(=O)N2CCOCC2)c1)c1cc2sc3ccccc3c2s1`?
Dicer inh: -0.66

How did O=c1oc(/C=C/c2ccccc2)nc2sc3c(c12)CCC3 do in these assays?
Dicer inh: 4.8*

Results for OC(C#CCN1CCOCC1)c1cccs1 (configuration not stated) ?
Dicer inh: 4*

Results for O=C(Nc1cccc2cccnc12)C(Cl)(Cl)Cl ?
Dicer inh: -0.2

How did Cc1ccc(NC(=S)N(CCC#N)C2CCCCC2)cc1 do in these assays?
Dicer inh: 1.3

Results for CC1CCC(N2CCN(C(=O)c3ccco3)CC2)CC1 (configuration not stated) ?
Dicer inh: 0.07

Results for CSc1cc(-c2ccc(Cl)cc2)nc(-c2ccc(Cl)cc2)c1 ?
Dicer inh: 0.56

How did CC(C)c1ccc(N2C(=O)C3C4C=CC(CC4)C3C2=O)cc1 (configuration not stated) do in these assays?
Dicer inh: 3.5*

How did Oc1ccc(F)cc1-c1ccnc2cc(-c3ccccc3)nn12 do in these assays?
Dicer inh: 6

Results for O=C1CSCC(=O)N1c1ccc(Cl)cn1 ?
Dicer inh: -3.1

Results for O=C1S/C(=C\c2ccc(F)cc2)C(=O)N1c1ccccc1 ?
Dicer inh: 1.3

How did COc1ccc(OCC(O)CNC(=O)Nc2ccc(OCc3ccccc3)cc2)cc1 (configuration not stated) do in these assays?
Dicer inh: -0.86

How did c1ccc2c(c1)nc(NCc1ccncc1)n2CCN1CCCCC1 do in these assays?
Dicer inh: 2.6

Results for COc1ccccc1N1CCN(CN2C(=O)C(=O)c3cc(Br)ccc32)CC1 ?
Dicer inh: -2.3

Results for CCCCn1c(CCC(=O)O)ccc1-c1ccc(C)cc1 ?
Dicer inh: -1.6

Results for C=CCOc1ccc(C2C(C#N)=C(N)Oc3cc(O)ccc32)cc1Cl (configuration not stated) ?
Dicer inh: 13

Results for COc1ccc(C2C3=C(Nc4nc(N)[nH]c(=O)c42)c2ccccc2C3=O)cc1 (configuration not stated) ?
Dicer inh: -2.4

What do the screens show for `COc1cccc(C(=O)Nc2ccc(Cl)cc2OC(F)(F)F)c1`?
Dicer inh: -0.74

How did Cc1[nH]nc(NCc2cccnc2)c1[N+](=O)[O-] do in these assays?
Dicer inh: -0.07

How did Cc1ccc(F)cc1NCN1C(=O)c2ccccc2C1=O do in these assays?
Dicer inh: 0.29

Results for O=C(c1cccnc1)N(c1ccc2oc(=O)sc2c1)S(=O)(=O)c1ccc(F)cc1 ?
Dicer inh: 11*

How did O=C1CSC(c2cn(-c3ccccc3)nc2-c2ccccc2)N1CCO (configuration not stated) do in these assays?
Dicer inh: -0.57

What do the screens show for `O=C(NNC(=S)NCC1CC1)C1CC1`?
Dicer inh: 3.4*

Results for NCC(c1ccccc1)c1c[nH]c2ccccc12 (configuration not stated) ?
Dicer inh: -0.35

What do the screens show for `CC1=N/C(=C\c2ccc3ccccc3c2)C(=O)O1`?
Dicer inh: -0.93

How did CCOc1cc(Br)c(C2C(C(=O)OC)=C(C)NC3=C2C(=O)c2ccccc23)cc1OC (configuration not stated) do in these assays?
Dicer inh: 1.4

How did COCCOC(=O)C1=C(C)NC2=C(C(=O)CC(c3cccs3)C2)C1c1ccsc1 (configuration not stated) do in these assays?
Dicer inh: 1.4

Results for COc1ccc(OC(=O)c2ccncc2)cc1 ?
Dicer inh: 1.9

How did C/C(=N\Nc1c(Cl)cc(Cl)cc1Cl)c1cc(F)ccc1O do in these assays?
Dicer inh: 2.1
